Activity calls are given as the source filed them.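 How the source made its calls, unless noted: active means inhibition at or above 50% at 10 µM; inactive means inhibition below 50%.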
Tests used:
[1] = inhibitors of TNFa-induced NFkB p65 translocation, primary screen, imaging, HUVEC, MLSMR starter and 10KST1 sets (AID 438;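 active means inhibition above 20% together with a positive visual image hit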;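 further: compound added about 3h40 before a 20 min TNFalpha stimulation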;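 on inhibition: signal is the nuclear over cytoplasmic p65 intensity ratio per well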); conditions: HUVEC TNFa-induced p65 nuclear translocation; cell count: measured here: nuclei count (cytotoxicity indicator), at 2.08 µM; inhibition: at 2 µM, stronger effect = higher value, 0% TNFa-plus-vehicle, 100% no-TNFa wells
[2] = reduction of polyQ htt aggregates in cells – imaging, exon1htt(103Q)mCFP cells, high-content imaging, primary screen (AID 483;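 active means visual image review flags a hit and inhibition of aggregation exceeds 20%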;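 further: compound exposure lasted 3 days before fixation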;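 on nuclei count: percent of the per-plate median nuclei count of sample wells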); conditions: exon1htt(103Q)mCFP cell line, aggregate imaging, at 2 µM; inhibition of aggregation: stronger effect = higher value; nuclei count: measured here: cell count, toxicity
[3] = endothelial E-selectin expression blockers – imaging, HUVEC, immunofluorescence, MLSMR starter and 10KST1 sets, primary screen (AID 487;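 active means visually confirmed hit in the image check and inhibition above 20%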;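 on inhibition: signal is fraction of cell area covered by stained E-selectin grains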;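 on nuclei count: 100% = median nuclei count of all wells on the same plate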); conditions: HUVEC TNFalpha-induced E-selectin immunofluorescence imaging, at 2 µM; inhibition: stronger effect = higher value; nuclei count: measured here: cell number, toxicity
[4] = target: Voltage-gated potassium channel subunit beta-2 (Rattus norvegicus) (UniProt P62483); assay: inhibitors of rat Kvbeta2 reductase activity – biochemical, NADPH fluorescence, primary screen (AID 622;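 active means fluorescence slope higher than the sample average by over 3 SD, cut at about -0.22 in these data, passing the limit was not always enough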;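 further: slope of raw intensity against log time taken from 70 to 1610 s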); conditions: recombinant KvBeta, 4-cyanobenzaldehyde reduction, at 10 µM, stronger effect = higher value
[5] = target: Voltage-gated potassium channel subunit beta-2 (Rattus norvegicus) (UniProt P62483); assay: enhancers of rat Kvbeta2 NADPH turnover – biochemical, NADPH fluorescence, primary screen (AID 623;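 active means NADPH fluorescence slope more negative than the mean of all samples by about 3 SD, 99.7% confidence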;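 further: fluorescence intensity change per second fitted from 20 to 320 s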); conditions: Recombinant KvBeta, NADPH fluorescence decrease slope, 10 min; at 10 µM; stronger effect = lower value
[6] = target: Alpha-2C adrenergic receptor (Homo sapiens) (UniProt P18825); assay: compounds altering alpha2C-coupled GIRK flux – cell-based, HEK293 alpha2C/GIRK1/2, thallium flux, primary screen (AID 624;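 active means fluorescence slope after compound addition differing from the mean of all screened samples at 99.7% confidence, in either direction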;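 further: slope of fluorescence ratio to pre-addition baseline per second over 15 to 24 s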); conditions: thallium flux BTC fluorescence, at 10 µM, actives lie on both sides
[7] = blockers of RIG-like receptor reporter activation – cell-based, Sendai virus stimulus, luciferase, 10K MLSCN set, TLR/RLR signaling modifier project, primary screen (AID 602276); conditions: HEK293 RL24 IRF3 luciferase reporter, at 10 µM, stronger effect = higher value;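 further: firefly luciferase from ISG56 promoter only with Renilla not read in this screen; 0% = Sendai virus plus DMSO and 100% = medium plus DMSO without virus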
[8] = TLR3 IRF3 reporter activation blockers – cell-based, poly I:C stimulus, luciferase, 10K MLSCN set, primary screen (AID 602277;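 active means inhibition of the reporter signal at or above 50%; inactive means inhibition below 50%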); conditions: HEK293-TLR3 RL24 IRF3 luciferase reporter, at 10 µM, stronger effect = higher value

Chain of Voltage-gated potassium channel subunit beta-2 (Rattus norvegicus) (P62483 whole entry, looked up): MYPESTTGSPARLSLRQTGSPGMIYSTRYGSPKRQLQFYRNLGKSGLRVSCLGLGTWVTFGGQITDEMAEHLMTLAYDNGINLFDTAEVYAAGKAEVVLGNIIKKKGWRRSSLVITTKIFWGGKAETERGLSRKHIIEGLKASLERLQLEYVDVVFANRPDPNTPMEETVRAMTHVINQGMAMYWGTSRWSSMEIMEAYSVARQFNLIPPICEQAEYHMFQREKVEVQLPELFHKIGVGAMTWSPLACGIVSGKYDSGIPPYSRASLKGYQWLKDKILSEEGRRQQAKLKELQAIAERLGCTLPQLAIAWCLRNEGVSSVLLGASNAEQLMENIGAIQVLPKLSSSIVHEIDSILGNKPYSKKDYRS
Chain of Alpha-2C adrenergic receptor (Homo sapiens) (P18825 whole entry, looked up): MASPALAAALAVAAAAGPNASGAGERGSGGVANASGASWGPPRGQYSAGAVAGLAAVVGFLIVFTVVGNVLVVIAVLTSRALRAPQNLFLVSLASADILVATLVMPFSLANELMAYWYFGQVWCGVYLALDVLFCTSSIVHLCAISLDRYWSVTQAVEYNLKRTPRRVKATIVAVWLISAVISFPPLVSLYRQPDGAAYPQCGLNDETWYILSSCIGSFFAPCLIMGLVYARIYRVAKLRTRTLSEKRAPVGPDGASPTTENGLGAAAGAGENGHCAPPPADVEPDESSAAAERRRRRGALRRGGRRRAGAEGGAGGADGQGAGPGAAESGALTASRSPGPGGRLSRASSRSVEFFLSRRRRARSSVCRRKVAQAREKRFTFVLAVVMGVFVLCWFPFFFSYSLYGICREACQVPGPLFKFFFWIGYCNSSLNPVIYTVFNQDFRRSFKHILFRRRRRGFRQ

SMILES | cell count [1] | inhibition [1] | inhibition of aggregation [2] | nuclei count [2] | inhibition [3] | nuclei count [3] | fluorescence slope [4] | NADPH fluorescence slope [5] | slope [6] | inhibition [7] | inhibition [8]
CCn1c(SCc2nc(-c3cccs3)no2)nnc1-c1c[nH]c2ccccc12 | 296 | 3.4% (inactive) | 1.2% (inactive) | 82.9% | -1.6% (inactive) | 102% | -0.34 (inactive) | 1.2e-05 (inactive) | 0.0036 (inactive) | 10.2% (inactive) | 13.6% (inactive)
CC(C)NC(=O)Nc1cccs1 | 708 | 3% (inactive) | 21.6% (inactive) | 104% | -84.5% (inactive) | 105% | -0.507 (inactive) | -5.6e-05 (inactive) | 0.00565 (inactive) | 11.4% (inactive) | 4.68% (inactive)
c1ccc2c(c1)nc(-c1ccncc1)n1nnnc21 | 517 | -8.5% (inactive) | 8.6% (inactive) | 104% | -111% (inactive) | 179% | -0.359 (inactive) | -1.7e-05 (inactive) | 0.00824 (inactive) | 7.9% (inactive) | 0.706% (inactive)
Cc1ccccc1NC(=O)C1CCCN(S(=O)(=O)c2cccc3cccnc23)C1 (centres undefined) | 613 | 6.8% (inactive) | 21% (inactive) | 71.1% | -45.4% (inactive) | 112% | -0.554 (inactive) | 1.2e-05 (inactive) | 0.00703 (inactive) | 1.01% (inactive) | 13.7% (inactive)
COc1ccc(-c2nnc(SCC(=O)Nc3cc(C)on3)n2C)cc1OC | 364 | 2.6% (inactive) | -9.8% (inactive) | 87.3% | -12.1% (inactive) | 108% | -0.473 (inactive) | -1.3e-05 (inactive) | 0.00613 (inactive) | -4.06% (inactive) | 25% (inactive)
Clc1cccc(Cl)c1COc1ccncc1 | 353 | 4.4% (inactive) | 11.7% (inactive) | 89.4% | 7.5% (inactive) | 104% | -0.516 (inactive) | 7.2e-05 (inactive) | 0.00644 (inactive) | -16.2% (inactive) | -12% (inactive)
COc1cccc(-n2c(CNc3ccc(F)cc3)nnc2SCC(N)=O)c1 | 475 | 1.9% (inactive) | -17% (inactive) | 113% | -32.3% (inactive) | 76.1% | -0.49 (inactive) | -1.9e-05 (inactive) | 0.00474 (inactive) | 15.9% (inactive) | 24% (inactive)
O=C(CNS(=O)(=O)c1ccccc1)NCc1ccccn1 | 707 | -2.1% (inactive) | -10.6% (inactive) | 106% | -25.5% (inactive) | 113% | -0.517 (inactive) | -1.9e-05 (inactive) | 0.00515 (inactive) | 20.5% (inactive) | 16.3% (inactive)
CC1Cc2ccccc2N1C(=O)c1cnsn1 (centres undefined) | 623 | -4.5% (inactive) | -10.5% (inactive) | 103% | -138% (inactive) | 111% | -0.489 (inactive) | -0.000237 (inactive) | 0.00637 (inactive) | -9.05% (inactive) | -3.1% (inactive)
CC(C)c1nnc(NC(=O)Cc2cccs2)s1 | 640 | 3.4% (inactive) | 8.9% (inactive) | 114% | -47.3% (inactive) | 105% | -0.513 (inactive) | -1.8e-05 (inactive) | 0.00736 (inactive) | 0.388% (inactive) | 22.9% (inactive)
COc1ccc(S(=O)(=O)NCCOc2ccccc2)cc1OC | 310 | -3.3% (inactive) | 8.7% (inactive) | 95.3% | -41.2% (inactive) | 96.1% | -0.439 (inactive) | -3.7e-05 (inactive) | 0.00599 (inactive) | 12.3% (inactive) | 22.2% (inactive)
Cc1ccc2cc(C(c3nnnn3CC3CCCO3)N3CCc4ccccc4C3)c(=O)[nH]c2c1 (centres undefined) | 691 | -6.9% (inactive) | 0.5% (inactive) | 78.6% | -102% (inactive) | 120% | -0.523 (inactive) | -3.7e-05 (inactive) | 0.00473 (inactive) | 14% (inactive) | 29.9% (inactive)
CS(=O)(=O)N(CC(=O)Nc1ccc2c(c1)OCCO2)Cc1ccccc1 | 348 | -4.7% (inactive) | -2.9% (inactive) | 107% | 9.6% (inactive) | 105% | -0.413 (inactive) | 3.7e-05 (inactive) | 0.00583 (inactive) | 8.2% (inactive) | 17.2% (inactive)
COc1ccc(C(=O)NCc2nnc(SC)n2C2CCCCC2)cc1 | 591 | -2.4% (inactive) | -1.1% (inactive) | 96% | -35.7% (inactive) | 101% | -0.521 (inactive) | -3.9e-05 (inactive) | 0.00737 (inactive) | 18.8% (inactive) | 26% (inactive)

— PubChem BioAssay
